Measured values: PubChem BioAssay AID605 (National Center for Advancing Translational Sciences (NCATS), 2007)
Among all 71,000 compounds or so, about 35 (0.05%) were called active. Calls follow the shape of the dose curve; as a rule, active = well fitted curve in the direction sought with a large enough effect; inconclusive = small, poorly fitted or top-dose-only effect, or effect the other way; inactive = flat fitted curve, though single readings scatter. These entries were drawn from the full list.

Biological target: tRNA threonylcarbamoyladenosine biosynthesis protein TsaE (Escherichia coli (strain K12)) (UniProt P0AF67)
Assay: qHTS Assay for Inhibitors of YjeE
Settings: purified YjeE enzyme, qHTS inhibition assay
Description: NIH Molecular Libraries Screening Centers Network [MLSCN]
NIH Chemical Genomics Center [NCGC]
Assay Provider: Eric Brown, McMaster University
YjeE is an essential E.coli protein of unknown function that binds adenosine diphosphate (ADP). A complex of YjeE and BODIPY Texas Red-labeled ADP probe (Invitrogen, catalog number A22359) is incubated with library members. Inhibitors of YjeE-ADP binding are detected by a decrease in the fluorescence polarization (FP) of the fluorophore. Purified YjeE was supplied by Chand Mangat and Eric Brown, McMaster University.
NCGC Assay Protocol Summary:
2 uM probe/10 uM YjeE in columns 1, 2, 5-48. Titration of ADP control (from 40 mM, then 1:2) pin-transferred to top half of column 2. Column 1 and bottom half of column 2 are neutral.
Two and a half uL of reagents were dispensed to 1536-well Greiner black plates. Compounds and controls (20 nL) were transferred via Kalypsys PinTool. The plates were incubated for 15 min at room temperature, and then read on ViewLux (Perkin-Elmer) High-throughput CCD imager using BODIPY polarization filter set and 30 seconds exposure time. During dispense, reagent bottle was kept submerged into 4 deg C water bath and all liquid lines were covered with aluminum foil to minimize probe and protein degradation.
Keywords: NIH Roadmap, MLSCN, MLI, MLSMR, qHTS, NCGC, YjeE

For Oc1ccc(O)c2c(O)cccc12, which outcome is on record?
Its outcome is “inactive”.

For Cc1ccc(S(=O)(=O)NC(=O)N2CCCC(C)(C)C2)cc1, which outcome is on record?
The outcome was “inactive”.

For C=CCOC(=O)COCCC(C)C, which outcome is on record?
The outcome was “inactive”.

How did the outcome turn out when CCC1=C/C(=C\c2ccc3c(c2)OCO3)C(=O)S1 was run?
Its outcome is “inactive”.

How did the outcome turn out when COC(=O)N1CCC[C@@]2(CCN(C(=O)NC(C)C)C2)C1 was run?
The outcome was “inactive”.

Which outcome does the source give for O=S(=O)(NCc1ccccc1Cl)c1cnc[nH]1 here?
The outcome was “inactive”.

How did the outcome turn out when CCCCn1c(SCC(=O)N2CCC(C(=O)OCC)CC2)nc2cc(S(N)(=O)=O)ccc21 was run?
The outcome was “inactive”.

How did the outcome turn out when CCCC(Cl)CCCC(Cl)CCC(Cl)CCC(Cl)CCC(Cl)CCCC(Cl)CCC (stereo not given) was run?
The outcome was “inactive”.

Which outcome does the source give for Nc1ccccc1N here?
Its outcome is “inactive”.

For N[C@@H](C(=O)O)c1ccc(P(=O)(O)O)cc1, which outcome is on record?
The outcome was “inactive”.

For CC(=O)OC(C(=O)NCCc1ccccc1)c1cccnc1 (stereo not given), which outcome is on record?
Its outcome is “inactive”.

For COCc1[nH]nc2c1C(C1C=CCCC1)C(C#N)=C(N)O2 (stereo not given), which outcome is on record?
The outcome was “inactive”.

With O=C(c1csnn1)N1CCC[C@@]2(CCN(Cc3nccs3)C2)C1 as the compound, how does the outcome read?
Its outcome is “inactive”.

Which outcome does the source give for COc1cc(Cl)c(C)cc1NC(=O)CSc1nnc(-c2ccco2)n1CC(C)C here?
The outcome was “inactive”.

Which outcome does the source give for O=C(Nc1cccc(F)c1)N1CC2(CCN(C(=O)c3csnn3)CC2)C1 here?
Its outcome is “inactive”.

For Cc1cccc(CNc2cc(-c3ccccc3Cl)ncn2)c1, which outcome is on record?
Its outcome is “inactive”.

How did the outcome turn out when COC(=O)[C@@H]1[C@H]2C[C@H]3c4[nH]c5cc(OC)ccc5c4CCN3C[C@@H]2C[C@@H](OC(=O)c2cc(OC)c(OC)c(OC)c2)[C@@H]1OC was run?
Its outcome is “inactive”.

For CCOc1ccccc1NC(=O)C1CCN(S(=O)(=O)c2c(C)nn(C)c2C)CC1, which outcome is on record?
The outcome was “inactive”.

For C=CCN1C(=O)C(O)(CC(=O)c2ccc(Cl)cc2)c2ccccc21 (stereo not given), which outcome is on record?
Its outcome is “inactive”.

For CS(=O)(=O)N1CCCC(C(=O)N2CCOCC2)C1 (stereo not given), which outcome is on record?
Its outcome is “inactive”.

Which outcome does the source give for Clc1ccccc1-c1cc(NCCN2CCOCC2)ncn1 here?
Its outcome is “inactive”.

CCc1cc2c(=O)c(-c3ccon3)c(N)oc2cc1OC was tested. Which outcome did it give?
The outcome was “inactive”.

For CCn1c(SCC(=O)Nc2cc(C)ccc2C)nnc1-c1cnccn1, which outcome is on record?
The outcome was “inactive”.

With CC1=C(C(=O)OCc2ccccc2)C(c2ccc(C(F)(F)F)cc2)NC(=O)N1CCCCCC(=O)O (stereo not given) as the compound, how does the outcome read?
Its outcome is “inactive”.

With COC(=O)[C@@]1(C)C=C[C@@H](Cc2ccccc2)N1C(C)=O as the compound, how does the outcome read?
Its outcome is “inactive”.

O=C(Cn1cc(C(=O)c2cccs2)c2ccccc21)NCc1cccs1 was tested. Which outcome did it give?
The outcome was “inactive”.

For O=C(c1cnccn1)N1CCC[C@@]2(CCN(Cc3ccncc3)C2)C1, which outcome is on record?
The outcome was “inactive”.

Which outcome does the source give for COC(=O)CCCCCN1C(=O)NC(c2ccc(-c3ccccc3)cc2)C(C(=O)OCc2ccccc2)=C1C (stereo not given) here?
Its outcome is “inactive”.

With Cc1ccc(Br)cc1 as the compound, how does the outcome read?
The outcome was “inactive”.

O=C1CC(N2CCN(C(c3ccccc3)c3ccccc3)CC2)C(=O)N1 (stereo not given) was tested. Which outcome did it give?
Its outcome is “inactive”.

Which outcome does the source give for CCOc1ccc(C(=O)N(Cc2ccc(N(C)C)cc2)C2CCS(=O)(=O)C2)cc1 (stereo not given) here?
The outcome was “inactive”.

C/C(=C\C(=O)c1ccccc1)Nc1cccc(O)c1 was tested. Which outcome did it give?
The outcome was “inactive”.

How did the outcome turn out when Cc1cc2nc3c(=O)[nH]c(=O)nc-3n(C[C@H](O)[C@H](O)[C@H](O)CO)c2cc1C was run?
The outcome was “inactive”.

For O=C(O)c1ccc(C(=O)c2ccccc2C(=O)O)cc1C(=O)O, which outcome is on record?
The outcome was “inactive”.

For Cc1ccc(-c2c3c(=O)n(C)c(=O)n(C)c3cn2-n2cnnc2)cc1, which outcome is on record?
Its outcome is “inactive”.

With C=CC(=O)OCCOCCOCCOCCOC(=O)C=C as the compound, how does the outcome read?
Its outcome is “inactive”.

For CCOc1ccc2c(c1)cc(CN(C(=O)CC)C1CCCCC1)c1nnnn12, which outcome is on record?
Its outcome is “inactive”.

How did the outcome turn out when Cc1nc2cnc(N3CCNCC3)nc2n(Cc2ccc(F)cc2)c1=O was run?
The outcome was “inactive”.

How did the outcome turn out when COc1ccc2c(=O)cc(-c3ccccc3)oc2c1O was run?
Its outcome is “inactive”.

For C=CCn1c(SCc2csc(C)n2)nc2scc(-c3ccc(C)o3)c2c1=O, which outcome is on record?
The outcome was “inactive”.

For C=CC(=C)CCC=C(C)C, which outcome is on record?
The outcome was “inactive”.

With Cc1ccc(NC(=O)N2CCC(C(=O)NCc3ccc(F)cc3)CC2)cc1 as the compound, how does the outcome read?
The outcome was “inactive”.

For O=C(NCc1ccccc1)[C@H]1C[C@@H]1[C@H](NP(=O)(c1ccccc1)c1ccccc1)c1ccccc1, which outcome is on record?
The outcome was “inactive”.

For O=C1C(c2[nH]c3ccccc3c2O)=Nc2ccccc21, which outcome is on record?
Its outcome is “inactive”.

How did the outcome turn out when COc1c(C)c2c(c(O)c1C/C=C(\C)CCC(=O)O)C(=O)OC2 was run?
Its outcome is “inactive”.

For Fc1ccc2nc(-c3ccccc3)nc(SCc3nnc(-c4ccccc4)o3)c2c1, which outcome is on record?
Its outcome is “inactive”.

For Cc1cc(Cl)ccc1OCC(=O)Oc1c(Cl)c(Cl)c(Cl)c(Cl)c1Cl, which outcome is on record?
Its outcome is “inactive”.

How did the outcome turn out when CCN(CC)CCCCn1c(-c2ccccc2)nc2c(N3CCOCC3)nc(C)nc21 was run?
Its outcome is “inactive”.

For CCNC(=O)CCc1nc(-c2ccc(C(C)(C)C)cc2)no1, which outcome is on record?
Its outcome is “inactive”.

With c1cncc(CNc2ccnc(-c3ccc4c(c3)OCO4)n2)c1 as the compound, how does the outcome read?
Its outcome is “inactive”.

Which outcome does the source give for Cc1cc(C)c2c(c1)c(C)cc1nnc(SCC(=O)NCc3ccco3)n12 here?
Its outcome is “inactive”.

For Cc1ccc(-c2noc(-c3ccccc3C(=O)NCC3CCCO3)n2)cc1 (stereo not given), which outcome is on record?
The outcome was “inactive”.

How did the outcome turn out when c1ccc2c(c1)-c1ccccc1C2N1CC2CCC(CC2)C1 was run?
The outcome was “inactive”.

With CCC(=O)Nc1ccc(C(=O)Nc2ccc3c(c2)C(=O)N(CC2CCCO2)C3=O)cc1 (stereo not given) as the compound, how does the outcome read?
The outcome was “inactive”.

Which outcome does the source give for CSCC[C@H](NC(=O)NCc1cccs1)C(=O)O here?
The outcome was “inactive”.

With Cc1cccn2c(=O)c3cc(C(=O)N4COCC4(C)C)n(C)c3nc12 as the compound, how does the outcome read?
The outcome was “inactive”.

With CCC[C@@H]1C[C@@]1(CCC)[C@@H](NC(=O)c1ccccc1)c1ccc(C(=O)OC)cc1 as the compound, how does the outcome read?
The outcome was “inactive”.

Cc1nc(CNS(=O)(=O)c2ccc(Oc3ccccc3)cc2)cs1 was tested. Which outcome did it give?
Its outcome is “inactive”.

With O=C(c1csnn1)N1CCC2(CCN(Cc3nccs3)CC2)CC1 as the compound, how does the outcome read?
The outcome was “inactive”.

CC1(C)CCCC2=C1CC1C(=O)N(c3ccccc3)C(=O)C1C2 (stereo not given) was tested. Which outcome did it give?
Its outcome is “inactive”.

Which outcome does the source give for COc1ccc(-c2cc(C(=O)NC(C(=O)O)C(C)C)c(C)o2)cc1OC (stereo not given) here?
Its outcome is “inactive”.

How did the outcome turn out when Cc1ccc(-c2nnn(CC(=O)N(CCO)C(C(=O)NC(C)(C)C)c3ccncc3)n2)cc1 (stereo not given) was run?
Its outcome is “inactive”.

Which outcome does the source give for Cc1ccc(NC(=O)CCNS(=O)(=O)c2ccc3c(c2)oc(=O)n3C)cc1C here?
Its outcome is “inactive”.

Which outcome does the source give for CCC/C=C(\CCC)C(NC(=O)Cc1ccccc1)c1ccc(C(=O)OC)cc1 (stereo not given) here?
The outcome was “inactive”.

With O=C1CC(c2cccc(Br)c2)C2=C(CCCC2=O)N1 (stereo not given) as the compound, how does the outcome read?
Its outcome is “inactive”.

For COc1ccc(-c2nc3cnc(Oc4ccccc4)nc3n(Cc3cccs3)c2=O)cc1, which outcome is on record?
Its outcome is “inactive”.

For Oc1c(CN2CCOCC2)ccc(CN2CCOCC2)c1O, which outcome is on record?
Its outcome is “inactive”.

With CC(=O)CSc1nnc(CSc2ncccn2)n1C1CCCCC1 as the compound, how does the outcome read?
Its outcome is “inactive”.

CCN1CCN(C(=O)CN(C)S(=O)(=O)c2ccc(OC)cc2)CC1 was tested. Which outcome did it give?
The outcome was “inactive”.

CCOc1ccc(S(=O)(=O)n2ccnc2)c2ccccc12 was tested. Which outcome did it give?
The outcome was “inactive”.
